Reference: PubChem BioAssay AID1159580 (chemical genetic matrix, 2015)
About 2,000 (36%) of roughly 5,500 compounds were called active. Inconclusive results (about 18%) are left out. Cut-off read from the data, not from the text of the source: active = normalized growth mostly below about 0.91 (no sharp cut-off); inconclusive = no clear call, values can overlap the other calls; inactive = mostly above about 0.92. The list shows a part of the results.

Experiment: chemical genetic growth profiling, strain panel (AID 1159580);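 note: tested at 20 µM; growth read once vehicle control cultures reached saturation at 30 °C; 1 = growth at the plate median or of vehicle wells; lower values mean less growth of the strain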
Settings: S. cerevisiae deletion strains, growth OD
[1] = locus YAL013W, strain DEP1, active compounds read low
[2] = locus YCL061C, strain MRC1, active compounds read low
[3] = locus YDR150W, strain NUM1, active compounds read low
[4] = locus YGR078C, strain PAC10, active compounds read low
[5] = locus YGR229C, strain SMI1, active compounds read low
[6] = locus YHR030C, strain SLT2, active compounds read low
[7] = locus YNL153C, strain GIM3, active compounds read low

Measured: normalized growth

COc1ccccc1NC(=O)N1CCCN(C(=O)c2cccs2)CC1
inactive: [1] 1.01 | locus YBR229C, strain ROT2, active compounds read low 1.02 | [2] 1.02 | locus YDL101C, strain DUN1, active compounds read low 1.03 | locus YDL134C, strain PPH21, active compounds read low 1.01 | [3] 1.05 | locus YEL061C, strain CIN8, active compounds read low 0.994 | [4] 1.01 | [5] 1.01 | [6] 1.03 | locus YHR087W, strain rtc3, active compounds read low 0.986 | locus YJR043C, strain POL32, active compounds read low 1.02 | locus YJR075W, strain HOC1, active compounds read low 1.02 | locus YKL190W, strain CNB1, active compounds read low 1.01 | locus YLR039C, strain RIC1, active compounds read low 1.05 | locus YLR058C, strain SHM2 (second series), active compounds read low 1 | locus YLR085C, strain ARP6, active compounds read low 1.03 | locus YLR262C, strain YPT6, active compounds read low 1.02 | locus YML094W, strain GIM5, active compounds read low 1.02 | locus YMR219W, strain ESC1, active compounds read low 1.01 | locus YMR263W, strain SAP30, active compounds read low 1.04 | [7] 1.01 | locus YNL298W, strain CLA4 (second series), active compounds read low 1.04 | locus YNL322C, strain KRE1, active compounds read low 1.01 | locus YNR030W, strain Alg12, active compounds read low 1.02 | locus YPL055C, strain LGE1, active compounds read low 1.01 | locus YPL241C, strain CIN2, active compounds read low 1.05 | locus YPR135W, strain CTF4, active compounds read low 1.04

OC1CCCCC1N1CCC(c2ccccc2)CC1 (stereo not drawn)
inactive: [1] 0.998 | locus YAL021C, strain ccr4, active compounds read low 0.998 | locus YAL026C, strain drs2, active compounds read low 0.994 | locus YAL030W, strain snc1, active compounds read low 0.992 | locus YAL040C, strain CLN3, active compounds read low 0.998 | locus YBL061C, strain skt5, active compounds read low 0.994 | locus YBR009C, strain hhf1, active compounds read low 0.957 | locus YBR023C, strain chs3, active compounds read low 0.999 | locus YBR171W, strain sec66, active compounds read low 0.99 | locus YBR231C, strain swc5, active compounds read low 0.993 | locus YBR279W, strain paf1, active compounds read low 0.999 | locus YCL011C, strain gbp2, active compounds read low 0.996 | locus YCL016C, strain dcc1, active compounds read low 0.989 | locus YCL061C, strain MRC1 (second series), active compounds read low 1.01 | [2] 0.993 | locus YCL069W, strain vba3, active compounds read low 0.989 | locus YCR088W, strain abp1, active compounds read low 0.983 | locus YDL005C, strain med2, active compounds read low 0.992 | locus YDL040C, strain nat1, active compounds read low 0.993 | locus YDR001C, strain nth1, active compounds read low 0.984 | locus YDR069C, strain doa4, active compounds read low 0.998 | locus YDR137W, strain rgp1, active compounds read low 0.945 | [3] 1 | locus YDR159W, strain sac3, active compounds read low 0.997 | locus YDR195W, strain ref2 0.941 | locus YDR297W, strain sur2, active compounds read low 0.995 | locus YDR334W, strain swr1, active compounds read low 0.996 | locus YDR335W, strain msn5, active compounds read low 0.997 | locus YDR363W, strain ESC2, active compounds read low 1.01 | locus YDR392W, strain spt3, active compounds read low 0.902 | locus YEL003W, strain gim4, active compounds read low 0.994 | locus YEL037C, strain rad23, active compounds read low 0.99 | locus YEL061C, strain CIN8 (second series), active compounds read low 0.989 | locus YER002W, strain NOP16, active compounds read low 0.992 | locus YER015W, strain faa2, active compounds read low 0.992 | locus YER016W, strain bim1, active compounds read low 0.993 | locus YER111C, strain swi4, active compounds read low 0.978 | locus YER155C, strain BEM2 (second series), active compounds read low 0.96 | locus YFR010W, strain ubp6, active compounds read low 0.988 | locus YGL167C, strain pmr1, active compounds read low 0.986 | locus YGL173C, strain kem1, active compounds read low 0.994 | locus YGL227W, strain vid30, active compounds read low 0.988 | locus YGL240W, strain doc1, active compounds read low 1.01 | locus YGL253W, strain hxk2, active compounds read low 0.996 | [4] 1.01 | [5] 1.01 | locus YHR013C, strain ard1, active compounds read low 0.941 | locus YHR027C, strain rpn1, active compounds read low 0.988 | [6] 0.979 | locus YHR079C, strain IRE1, active compounds read low 0.983 | locus YHR142W, strain chs7, active compounds read low 1.01 | locus YJL092W, strain hpr5, active compounds read low 0.989 | locus YJL095W, strain BCK1 (second series), active compounds read low 0.993 | locus YJL095W, strain BCK1, active compounds read low 0.984 | locus YJL115W, strain asf1, active compounds read low 0.991 | locus YJL129C, strain trk1, active compounds read low 1.02 | locus YJL154C, strain vps35, active compounds read low 0.987 | locus YJL164C, strain tpk1, active compounds read low 1 | locus YJL166W, strain qcr8, active compounds read low 1 | locus YJL187C, strain SWE1, active compounds read low 0.996 | locus YJR066W, strain TOR1, active compounds read low 0.934 | locus YKL160W, strain elf1, active compounds read low 1.02 | locus YKR026C, strain gcn3, active compounds read low 0.975 | locus YKR091W, strain srl3, active compounds read low 0.983 | locus YLL001W, strain dnm1, active compounds read low 0.981 | locus YLL026W, active compounds read low 0.995 | locus YLL041C, strain sdh2, active compounds read low 0.99 | locus YLR027C, strain aat2, active compounds read low 0.992 | locus YLR113W, strain HOG1, active compounds read low 0.999 | locus YLR221C, strain rsa3, active compounds read low 1.01 | locus YLR258W, strain gsy2, active compounds read low 0.984 | locus YLR262C, strain YPT6 (second series), active compounds read low 0.945 | locus YLR320W, strain mms22, active compounds read low 0.998 | locus YLR342W, strain FKS1, active compounds read low 0.981 | locus YLR357W, strain rsc2, active compounds read low 0.979 | locus YLR370C, strain arc18, active compounds read low 0.992 | locus YLR384C, strain iki3, active compounds read low 0.983 | locus YML120C, strain ndi1, active compounds read low 1.02 | locus YMR058W, strain fet3, active compounds read low 0.999 | locus YMR125W, strain sto1, active compounds read low 0.988 | locus YMR129W, active compounds read low 0.985 | locus YMR205C, strain PFK2, active compounds read low 0.953 | locus YMR231W, strain pep5, active compounds read low 0.988 | locus YMR307W, strain GAS1, active compounds read low 0.991 | locus YNL071W, strain lat1, active compounds read low 0.999 | locus YNL128W, strain TEP1, active compounds read low 0.978 | [7] 0.997 | locus YNL175C, strain NOP13, active compounds read low 0.994 | locus YNL183C, strain NPR1, active compounds read low 0.937 | locus YNL197C, strain WHI3, active compounds read low 0.993 | locus YNL209W, strain ssb2, active compounds read low 0.993 | locus YNL224C, strain SQS1, active compounds read low 0.997 | locus YNL248C, strain rpa49, active compounds read low 1.02 | locus YNL322C, strain KRE1 (second series), active compounds read low 0.992 | locus YNR049C, strain mso1, active compounds read low 0.989 | locus YOR001W, strain rrp6, active compounds read low 1.01 | locus YOR070C, strain gyp1, active compounds read low 0.992 | locus YOR080W, strain dia2, active compounds read low 0.988 | locus YOR083W, strain WHI5 (second series), active compounds read low 1 | locus YOR083W, strain WHI5, active compounds read low 1.02 | locus YOR106W, strain vam3, active compounds read low 1.02 | locus YOR231W, strain MKK1, active compounds read low 0.986 | locus YOR265W, strain rbl2, active compounds read low 0.993 | locus YOR270C, strain vph1, active compounds read low 1 | locus YOR290C, strain snf2, active compounds read low 0.911 | locus YPL051W, strain arl3, active compounds read low 0.999 | locus YPL078C, strain atp4, active compounds read low 1.01 | locus YPL106C, strain sse1, active compounds read low 0.98 | locus YPL240C, strain hsp82, active compounds read low 1 | locus YPL256C, strain CLN2, active compounds read low 1
